Assay results as given in PubChem BioAssay AID1508611 (The Scripps Research Institute Molecular Screening Center, 2020).
Among all 6,700 compounds or so, about 20 (0.3%) were called active.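 Rule for the calls: active = mean percent activation in the counterscreen above 29.09%; inactive = the rest.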 This excerpt belongs to a sample that is enriched for actives.

target: Glucose-dependent insulinotropic receptor (Homo sapiens) (UniProt Q8TDV5); experiment: off-target GPR119 activation – cell-based, PathHunter beta-arrestin, luminescence, triplicate, counter-screen for GPR151 activator project (AID 1508611); details: GPR119 PathHunter beta-arrestin cells, 90 min, at 11.2 µM, hits give high values, 0 = compound-well median, 100 = enzyme-acceptor control
Sequence (Q8TDV5 whole entry, looked up): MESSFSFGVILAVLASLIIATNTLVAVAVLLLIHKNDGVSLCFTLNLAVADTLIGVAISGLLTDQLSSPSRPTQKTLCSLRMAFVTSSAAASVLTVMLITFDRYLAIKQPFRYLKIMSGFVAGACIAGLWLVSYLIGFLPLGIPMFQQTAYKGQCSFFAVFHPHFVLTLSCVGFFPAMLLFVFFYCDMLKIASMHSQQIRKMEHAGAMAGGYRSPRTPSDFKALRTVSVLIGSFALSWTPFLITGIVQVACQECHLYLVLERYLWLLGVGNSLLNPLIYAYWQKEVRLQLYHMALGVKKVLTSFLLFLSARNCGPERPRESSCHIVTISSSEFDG

SMILES	activation
CN(Cc1nc(-c2ccc3c(c2)OCO3)no1)C1CCCc2ccccc21 (stereo not given)	0.92% (inactive)
Cc1nc2cc(C(=O)NCc3ccc4c(c3)OCO4)ccc2n1-c1ccc(OCc2ccccc2)cc1	-11.3% (inactive)
Oc1ccc(Cn2cc[nH]c2=S)cc1	-8.52% (inactive)
Cc1cccc(-n2nc3c(c2NC(=O)CCC2CCCCC2)CS(=O)(=O)C3)c1C	7.21% (inactive)
CCN(CC)c1nc(Nc2cc(OC)c(OC)c(OC)c2)nc(N2CCOCC2)n1	-4.38% (inactive)
COc1ccc(-c2cc(N)n(S(=O)(=O)c3ccccc3)n2)c(OC)c1	-9.92% (inactive)
COc1ccc2c(c1)C=C(CN1CCN(CC3CCCCC3)C(CCO)C1)CO2 (stereo not given)	10.3% (inactive)
COc1ccccc1C(=O)N/C(=C\c1ccc2c(c1)OCO2)C(N)=O	4.53% (inactive)
COc1cccc(/C=C2/C(=O)NC(=O)N(c3ccccc3F)C2=O)c1	15.2% (inactive)
Brc1cnc(NC2CCCCC2)nc1	4.03% (inactive)
CC1=C(C(=O)Nc2cccc(F)c2)C(c2ccccn2)C2=C(CCCC2=O)N1 (stereo not given)	0.3% (inactive)
COc1ccc(OC)c(S(=O)(=O)Oc2ccc(Cl)c3cccnc23)c1	14.7% (inactive)
O=C(Cc1cccs1)Nn1c(-c2cccc([N+](=O)[O-])c2)nc2ccccc2c1=O	13.2% (inactive)
Cc1nc2nc(SCc3ccc([N+](=O)[O-])cc3)nn2c(C)c1Cc1c(F)cccc1Cl	15.8% (inactive)
NC(=S)N/N=C/c1ccc([N+](=O)[O-])cc1	6.78% (inactive)
CCOc1ccc(N2C(=O)C3C4c5ccccc5C(C(C)O)(c5ccccc54)C3C2=O)cc1 (stereo not given)	-4.77% (inactive)
C#CCOc1ccc(Br)cc1/C=C1\NC(=S)N(C)C1=O	-3.86% (inactive)
O=C(COc1ccc(CO)cc1)Nc1ccc(Cl)c(Cl)c1	-3.53% (inactive)
COc1cc(C(C)=Nc2c(C)n(C)n(-c3ccccc3)c2=O)cc(O)c1OC	3.69% (inactive)
CCCCc1ccc(N=Cc2nc(-c3cccc4ccccc34)oc2O)cc1	-7.98% (inactive)
CC(C)(C)OC(=O)N1CCC[C@H](Cn2cc(C(=O)O)nn2)C1	2% (inactive)
O=C(/C=C/Nc1ccccc1NS(=O)(=O)c1ccc([N+](=O)[O-])cc1)c1ccco1	-7.75% (inactive)
FC(F)(F)c1ccc(Cn2cnc3c(NCc4cccc(C(F)(F)F)c4)nc(Nc4ccc(N5CCOCC5)cc4)nc32)cc1	-10.4% (inactive)
Cc1ccc(C2=NC(c3cc(Br)ccc3F)NC(c3cc(Cl)ccc3O)C2)cc1 (stereo not given)	6.67% (inactive)
COc1cc(NC(=O)c2sc3ncnc(N4CCCCC4)c3c2C)cc(OC)c1OC	0.56% (inactive)

SMILES	activation
CCOC(=O)c1cc2cc(-c3c(C)oc4cc(OC(C)=O)ccc4c3=O)ccc2o1	-2.06% (inactive)
O=C(Nc1ccc2[nH]ncc2c1)N1CCCNCC1	3.8% (inactive)
COc1nc(Nc2ccccc2)nc(-c2c(C)noc2C)n1	-7.06% (inactive)
Cc1ccc[n+](-c2ncnc(N)c2[N+](=O)[O-])c1	-3.57% (inactive)
CCc1ccc(NS(=O)(=O)c2ccc(Cl)cc2)cc1	1.55% (inactive)
COc1cc(/C=N/N=C2/NC(=O)CS2)ccc1OC(=O)c1ccccc1C	-7.49% (inactive)
CCOC(=O)C1=CN(C)C=C(C(=O)OCC)C1c1ccc(OC)cc1	7.33% (inactive)
CC(=O)NC(CC(=O)O)c1ccc(F)cc1 (stereo not given)	3.48% (inactive)
CCOc1ccc(NC(=O)N2CCN(CC)CC2)cc1	6.5% (inactive)
CCCCOc1ccccc1CNCC	0.16% (inactive)
COc1ccc(C(=O)Nc2ccc(S(=O)(=O)NC(C)C)cc2)cc1	13.4% (inactive)
CC(=O)Nc1ccc(NC(=O)c2ccc3nc(Br)sc3c2)cc1	-3.64% (inactive)
O=C(COc1ccc(S(=O)(=O)NCCc2ccccc2)cc1)NC1CC1	-10.3% (inactive)
COCCNC(=O)CSc1nccn1Cc1ccco1	5.14% (inactive)
c1ccc(-c2ccc(OCCCNCCN3CCOCC3)cc2)cc1	-6.67% (inactive)
CCCCOC(=O)C1=C(C)NC2=C(C(=O)CCC2)C1c1cccc([N+](=O)[O-])c1 (stereo not given)	-13.7% (inactive)
CCc1ccc(S(=O)(=O)NCCOc2cc(N3CCOCC3)ncn2)cc1	0.5% (inactive)
C=CCN1C(=O)CC(C(=O)OC)C12CCN(C1CCN(C(=O)OCC)CC1)CC2 (stereo not given)	-5.11% (inactive)
CCC1C(=O)NCCN1Cc1ccc2c(c1)CN(Cc1c[nH]c3ccccc13)CCO2 (stereo not given)	-4.8% (inactive)
O=C(O)COc1ccc(N2C(=O)C(=O)/C(=C(\O)c3ccccc3)C2c2ccc(Cl)cc2Cl)cc1 (stereo not given)	1.15% (inactive)
O=C(Cc1cccs1)NCCC1=CCCCC1	0.59% (inactive)
COc1ccc(OC)c(NC(=O)CN(c2cccc(C)c2C)S(C)(=O)=O)c1	-9.68% (inactive)
CCc1ccc(-c2ccc(C3CCC(CC)CC3)cc2)nc1 (stereo not given)	-6.15% (inactive)
COc1ccc(/C=C(\C#N)C(=O)Nc2cccc(S(=O)(=O)N3CCCCC3)c2)cc1	-10.3% (inactive)
O=C(N/N=C/c1cc(Cl)ccc1O)c1cc(-c2ccccc2)n[nH]1	-13.8% (inactive)
